# DT40 TDP1 CPT – growth inhibition of DT40 Tdp1-/-;hTDP1 cells with camptothecin (screen for TDP1 inhibitors) | 12% of 420,000 active | chicken DT40 Tdp1-/-;hTDP1 cells + 20 nM CPT, ATP luminescence, 48 h | Potency, µM (highest dose often 46.2 µM), for the others: top-dose activity change, negative = growth inhibition, actives largely listed as inhibitors; further: nearly all actives have a fitted effect of over 55% in size
#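 Chicken DT40 Tdp1-/- cells stably complemented with human TDP1 were seeded at 400 cells/well in medium containing 20 nM camptothecin, exposed to pin-transferred compounds, and grown at 37 °C for at least 48 hr. Viability was read as ATP luminescence.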
# KB-V1 cytotox – KB-V1 MDR subline cytotoxicity; KB-V1 MDR cells viability, CellTiter-Glo, 72 h; Potency, µM (series often up to 46.1 µM), actives largely listed as cytotoxic; 3.4% of 400,000 active; AID 1347076; further: nearly all actives have a fitted effect of over 60% in size
#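 Cytotoxicity toward P-gp-expressing KB-V1 cells was determined as loss of CellTiter-Glo luminescence after 72 h at 37 degrees C. Compounds were tested in quantitative HTS format across a concentration range, with curves fitted to normalized data.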
# DT40 TDP1 no CPT – qHTS for Inhibitors of human tyrosyl-DNA phosphodiesterase 1 (TDP1): qHTS in cells in absence of CPT | DT40 Tdp1-/- hTDP1 cells, no CPT, ATP luminescence, 48 h | Potency, µM (top dose mostly 46.2 µM), for the others: at the top dose activity change, negative = growth inhibition, actives largely listed as inhibitors | 15% of 420,000 active | AID 686978, 2013; further: nearly all actives have a fitted effect of over 55% in size
#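 DT40 Tdp1-/-;hTDP1 cells, no CPT (DMSO vehicle only), 400 cells/well; compounds pin-transferred; ≥48 hr, 37 °C; CellTiter-Glo 30 min RT dark, luminescence read.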
# HT1080 IDH1KD tx – kills HT-1080 cells with IDH1 knockdown. HT-1080 IDH1 knockdown viability, ATP luminescence, 48 h. 2% of 360,000 active. AID 686971. Potency, µM (top dose mostly 46.1 µM), without a hit: at the top dose activity, negative = toxicity, hits mostly cytotoxic;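 further: 0% = DMSO wells and -100% = cell-free medium wells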
#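 Cytotoxicity counter-line: IDH1KD HT-1080, 48 h, CellTiter-Glo. Curves classed by r2, magnitude and activity.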
# HT1080-NT tox – kills 2HG-producing HT-1080-NT fibrosarcoma cells; Potency, µM (doses to about 46.1 µM), without a hit: at the top dose activity, negative = less viability, hits mostly cytotoxic; HT-1080-NT fibrosarcoma viability, CellTiter-Glo ATP luminescence, 48 h; AID 686970; 1.6% of 360,000 active;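 further: NT is the 2HG producing partner of a matched IDH1 knockdown line; 0% = DMSO-treated cells and -100% = media-only wells without cells; nearly all actives have a fitted effect of over 55% in size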
#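 Viability by CellTiter-Glo luminescence after 48 h compound exposure at 37C of HT-1080-NT cells (750/well, RPMI, 5% FBS). % activity scaled between DMSO wells and medium-only wells, then curve-fitted and categorized by curve class.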
# KB-3-1 tox – kills parental KB-3-1 adenocarcinoma cells. KB-3-1 viability, CellTiter-Glo ATP luminescence, 72 h. Potency, µM (titrated, usually from 46.1 µM), usual class: cytotoxic. 1.4% of 400,000 active; further: nearly all actives have a fitted effect of over 60% in size
#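 Cytotoxicity measured as CellTiter-Glo luminescence after 72 h at 37 C. Compound titrations were pinned onto drug-naive KB-3-1 parental adenocarcinoma cells grown in DMEM with 10% FBS, and normalized data fitted to concentration-response curves.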
# Starred values were filed as active, the others as inactive; i = inactive; ? = inconclusive; . = no result given. Shown are actives, neighbours in structure and some others; about 19% of the full set was active somewhere. The call rests on the fitted dose curve; in most records, active means well fitted curve in the direction sought with a large enough effect; inconclusive means small, poorly fitted or top-dose-only effect, or another doubt; inactive means no such curve, though single readings can be large; an effect the other way counts as inactive or inconclusive. Unless noted, on the % scale 0 is the no-effect control and ±100 the full control effect; potency means the concentration at half of the fitted maximal effect.
SMILES,DT40 TDP1 CPT,KB-V1 cytotox,DT40 TDP1 no CPT,HT1080 IDH1KD tx,HT1080-NT tox,KB-3-1 tox
COc1ccc(CCNC(=O)CSc2nc3ccsc3c(=O)n2Cc2ccccn2)cc1OC,-1.5%,i,-2.7%,9.4%,-2.4%,i
O=C(NCCc1ccccc1)c1ccc2c(c1)OCO2,-18.6%,i,?,-2.2%,-0.5%,i
Cc1ccc(S(=O)(=O)Nc2ccc3c(c2)OCCO3)c(C)c1NS(C)(=O)=O,?,?,10.3µM*,-5.0%,-6.9%,i
Cc1ccc2sc(NNC(=O)C3COc4ccccc4O3)nc2c1C (stereo unspecified),25.9µM*,i,?,-1.6%,-2.9%,i
C=CCNC(=O)c1onc(CSc2ccc(F)c(F)c2)c1C(=O)NCC=C,2.8%,i,3.5%,-2.8%,-19.9%,i
Cc1ccc(Nc2nccc(N(C)c3ccc4c(C)n(C)nc4c3)n2)cc1S(N)(=O)=O,10.6µM*,.,13.3µM*,.,.,.
COc1ccc(CC2(CO)CCN(Cc3cnn(-c4ccccc4OC)c3)CC2)cc1,?,i,10.3µM*,0.2%,-10.0%,i
NC(=O)CC(NC(=O)c1ccc(Br)cc1)c1ccc(N2CCCCCCC2)c([N+](=O)[O-])c1 (stereo unspecified),20.6µM*,i,10.3µM*,-20.7%,?,i
N#CCC(=O)Nc1ncn(Cc2ccccc2Cl)n1,18.3%,i,-3.2%,13.4%,1.7%,i
C=CCNC(=O)N1C2=NC(C(=O)OC)=C(C(=O)OC)[C@@H]3N(Cc4ccccc4)c4ccccc4[C@]23C[C@H]1C(=O)OC,-6.5%,i,-17.7%,1.7%,2.9%,?
COc1ccc(N2CCN(C(=S)Nc3ccc(F)cc3)CC2)cc1,1.2%,i,0.1%,-1.1%,-4.8%,i
Cn1c(=O)c2[nH]c(CCCCCc3nc4ccccc4[nH]3)nc2n(C)c1=O,-11.4%,?,-13.2%,-19.0%,-3.9%,?
CCC(C)NC(=O)Cn1ncc2c(C)n(Cc3ccc(F)cc3)c(C)c2c1=O (stereo unspecified),23.1µM*,i,?,.,.,i
COc1ccccc1CNC(=O)COc1ccccc1OC,-9.3%,i,-1.2%,2.0%,10.1%,i
CCN(Cc1ccccc1)C(=O)c1ccc(C)c(S(=O)(=O)N2CCCCC2)c1,?,i,16.4µM*,4.9%,4.3%,i
COc1ccccc1CNC(=O)c1cc(-c2ccccc2)nn1CC1CC(c2cccc([N+](=O)[O-])c2)=NO1 (stereo unspecified),10.3µM*,i,14.6µM*,1.2%,-1.4%,i
Cc1ccc(S(=O)(=O)N2CCC(=O)N(C(COCc3ccc(Cl)c(Cl)c3)Cc3ccccc3)CC2)cc1 (stereo unspecified),?,i,23.1µM*,1.2%,-2.6%,i
CN(Cc1ccccc1)c1nc(-c2ccc([N+](=O)[O-])cc2)nc2ccccc12,18.4µM*,i,?,-3.3%,1.5%,i
Cc1cc(C)n2c(Nc3ccccc3)c(-c3ccccc3)nc2n1,16.4µM*,i,?,.,.,i
COc1ccc(OCC(=O)N2c3ccccc3CC2C)c([N+](=O)[O-])c1 (stereo unspecified),?,i,?,2.2%,-1.4%,i
Cc1ccc(S(=O)(=O)N2CCC(=O)N(C(COCc3cccc(C)c3)Cc3ccccc3)CC2)cc1 (stereo unspecified),?,i,?,-1.9%,-9.2%,i
CC1CCCN(S(=O)(=O)c2ccc([N+](=O)[O-])cc2)C1 (stereo unspecified),-25.9%,i,-12.6%,-0.6%,-1.4%,i
C=CCOC(=O)C1=C[C@@H](c2ccc(C(F)(F)F)cc2)[C@H](CCCO)[C@@H](OCC)O1,23.1µM*,i,11.6µM*,0.4%,2.4%,i
C=CCNC(=O)/C(=C/c1cccc([N+](=O)[O-])c1)NC(=O)c1ccccc1,17.7%,i,-10.2%,12.1%,14.3%,i
CCOc1ccc(NC(=O)CN(C)C(=O)c2cccnc2Sc2ccc(C)cc2C)cc1OCC,-6.4%,16.4µM*,-28.2%,-11.9%,4.7%,i
CCn1c2ccccc2c2nnc(SCCN3CCOCC3)nc21,-20.2%,i,?,-1.5%,0.7%,i
Cc1ccc(S(=O)(=O)N2CCOCC2)cc1C(=O)N1CCN(c2ncccn2)CC1,6.8%,i,5.4%,0.0%,-0.6%,i
